# Results: PubChem BioAssay (NCATS)
# Unmarked numbers belong to inactive results. Results filed as inconclusive are left out. Active and inactive are the calls of the source. Calls follow the shape of the dose curve; as a rule, active = well fitted curve in the direction sought with a large enough effect; inconclusive = small, poorly fitted or top-dose-only effect, or another doubt; inactive = no such curve, though single readings can be large; an effect the other way counts as inactive or inconclusive.
# Test system: not listed separately
# Experiment: HepG2 viability counterscreen (readout 2: ATP content) against the NCATS DSHEA and TCM libraries (AID 1794840);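 also: HepG2 cells exposed to substances for about 24 h; 0% is about no effect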
# Settings: ATP content luminescence; series mostly up to 27.3 µM; activity change, negative = cytotoxic: at the top concentration
# How it was run: (§1)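 After HepG2 cells attach for ~4 h, substances are added and incubated ~24 h at 37C, 5% CO2. GF-AFC fluorescence then CellTiter-Glo luminescence give protease and ATP readouts.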
row,Structure (SMILES),"activity change, negative = cytotoxic"
1,CC(C)=CCC[C@@](C)(O)[C@H]1CC=C(C)CC1,-1.93%
2,Cc1ccc(C(C)C)c(O)c1,-0.917%
3,NC(=O)NC1NC(=O)NC1=O (centres undefined),13.5%
4,O=C(/C=C/c1ccc(O)c(O)c1)O[C@@H]1C[C@@](OC(=O)/C=C/c2ccc(O)c(O)c2)(C(=O)O)C[C@@H](O)[C@@H]1O,12.4%

# Test system: not listed separately
# Experiment: HepG2 viability counterscreen (readout 1: protease activity) against the NCATS DSHEA and TCM libraries (AID 1794841);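 also: cells exposed to compounds for about 24 h before the protease read; 0% is about no effect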
# Settings: qHTS concentration series; series mostly up to 27.3 µM; activity change, negative = inhibition: at the top concentration
# How it was run: as §1
row,Structure (SMILES),"activity change, negative = inhibition"
1,CC(C)=CCC[C@@](C)(O)[C@H]1CC=C(C)CC1,24.5%
2,Cc1ccc(C(C)C)c(O)c1,8.39%
3,NC(=O)NC1NC(=O)NC1=O (centres undefined),21.9%
4,O=C(/C=C/c1ccc(O)c(O)c1)O[C@@H]1C[C@@](OC(=O)/C=C/c2ccc(O)c(O)c2)(C(=O)O)C[C@@H](O)[C@@H]1O,11.1%

# Molecular target: Glutathione peroxidase 1 (Homo sapiens) (UniProt P07203)
# Experiment: Primary qHTS Assay for Inhibitors of Recombinant Selenoprotein Glutathione Peroxidase 1 (GPX1) (AID 1845191); also: nearly all actives have a fitted effect of over 65% in size; also: potency is read from the fitted curve at half-maximal effect; as to activity, negative = inhibition: % is scaled to controls: 0 for no effect and ±100 for the full control effect
# Settings: recombinant GPX1, GR-coupled NADPH fluorescence, 15 min; series mostly up to 48.8 µM; activity, negative = inhibition: at the top concentration; outcome: at the top concentration
# How it was run: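 NADPH consumption tracked by fluorescence at 340/450 nm between t=0 and t=15 min, room temperature. Final mix: 10 nM GPX1, 100 nM glutathione reductase, 1 mM GSH, 0.5 mM NADPH, 0.5 mM cumene hydroperoxide, 0.01% BSA; 30 min compound–enzyme preincubation.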
# Chain of Glutathione peroxidase 1 (Homo sapiens) (P07203 whole entry, looked up): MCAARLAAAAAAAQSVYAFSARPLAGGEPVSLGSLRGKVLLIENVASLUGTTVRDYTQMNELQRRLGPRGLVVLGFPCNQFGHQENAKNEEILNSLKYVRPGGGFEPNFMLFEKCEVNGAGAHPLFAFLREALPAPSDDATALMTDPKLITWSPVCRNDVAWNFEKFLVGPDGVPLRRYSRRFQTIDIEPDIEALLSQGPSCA
Structure (SMILES),outcome,"activity, negative = inhibition",Potency
COC(=O)N/N=C/c1c[n+]([O-])c2ccccc2[n+]1[O-],inactive,–,–
CC[C@H](C)[C@H](N)C(=O)O,–,4.53%,–
CCOC(=O)[C@H](CCc1ccccc1)N[C@@H](C)C(=O)N1Cc2cc(OC)c(OC)cc2C[C@H]1C(=O)O,inactive,–,–
CC(=O)OCC(=O)[C@@]1(O)CC[C@H]2[C@@H]3CCC4=CC(=O)C=C[C@]4(C)[C@@]3(F)[C@@H](O)C[C@@]21C,inactive,–,–
CCOC(=O)OC(C)OC(=O)[C@@H]1N2C(=O)[C@@H](NC(=O)[C@H](N)c3ccccc3)[C@H]2SC1(C)C (some centres undefined),–,-14.1%,–
C=CCN1C[C@H](C(=O)N(CCCN(C)C)C(=O)NCC)C[C@@H]2c3cccc4[nH]cc(c34)C[C@H]21,–,-8.67%,–
O=C(NCC(O)CO)c1c(I)c(C(=O)NCC(O)CO)c(I)c(N(CCO)C(=O)CO)c1I (centres undefined),–,-17.3%,–
CN1C(=O)CC(c2ccccc2)C1=O (centres undefined),–,-0.709%,–
C/C=C1\[C@H]2C=C(C)C[C@]1(N)c1ccc(=O)[nH]c1C2,–,-25.8%,–
CCN[C@H]1CN(CCCOC)S(=O)(=O)c2sc(S(N)(=O)=O)cc21,–,-16.3%,–
COc1ccccc1OCC(O)CO (centres undefined),–,-13%,–
C1CCN2C[C@@H]3C[C@@H](CN4CCCC[C@@H]34)[C@H]2C1,–,3.78%,–
Cc1ccsc1/C=C/C1=NCCCN1C,–,0.14%,–
CC(C)(C)NCC(O)COc1cccc2c1CCC(=O)N2 (centres undefined),–,-0.435%,–
Cc1ccc(C(C)C)c(O)c1,inactive,–,–
CC(C)NC[C@@H](O)COc1ccc(CC(N)=O)cc1,–,-8.18%,–
CC1(C)S[C@@H]2[C@H](NC(=O)C(C(=O)O)c3ccccc3)C(=O)N2[C@H]1C(=O)O (some centres undefined),inactive,–,–

Structure (SMILES),outcome,"activity, negative = inhibition",Potency
NC(=O)NC1NC(=O)NC1=O (centres undefined),–,-5.2%,–
CCCNC(C)C(=O)Nc1c(C)csc1C(=O)OC (centres undefined),–,3.86%,–
NS(=O)(=O)c1cc(C2(O)NC(=O)c3ccccc32)ccc1Cl (centres undefined),–,-12.4%,–
CN[C@@H]1[C@@H](O)[C@@H](O[C@@H]2[C@H](O)[C@H](O[C@H]3OC(CN)=CC[C@H]3N)[C@@H](N)C[C@H]2N)OCC1(C)O (some centres undefined),inactive,–,–
CN[C@@H]1[C@H](O)[C@H](NC)[C@H]2O[C@@]3(O)C(=O)C[C@@H](C)O[C@H]3O[C@@H]2[C@H]1O,inactive,–,–
C[n+]1ccccc1/C=N/O,inactive,–,–
COCC(=O)Nc1c(I)c(C(=O)NCC(O)CO)c(I)c(C(=O)N(C)CC(O)CO)c1I (centres undefined),–,1.91%,–
Cn1cc(C(=O)[C@@H]2CCc3nc[nH]c3C2)c2ccccc21,inactive,–,–
C[N+]1(C)CCCC(OC(=O)C(O)(c2ccccc2)c2ccccc2)C1 (centres undefined),inactive,–,–
CC1(C)S[C@@H]2[C@H](N=CN3CCCCCC3)C(=O)N2[C@H]1C(=O)O,–,-16.5%,–
C=CCOc1ccccc1OCC(O)CNC(C)C (centres undefined),–,-9.9%,–
O=C(O)C(S)C(S)C(=O)O (centres undefined),–,–,7.18 µM (active)
C[C@@H](c1ncncc1F)C(O)(Cn1cncn1)c1ccc(F)cc1F (some centres undefined),–,-2.37%,–
CC1(C)[C@@H](OC(=O)CCC(=O)O)CC[C@]2(C)[C@H]3C(=O)C=C4[C@@H]5C[C@@](C)(C(=O)O)CC[C@]5(C)CC[C@@]4(C)[C@]3(C)CC[C@@H]12,inactive,–,–
CCOc1ccccc1O[C@H](c1ccccc1)[C@H]1CNCCO1,inactive,–,–
CO[C@@]1(NC(=O)C(C(=O)O)c2ccc(O)cc2)C(=O)N2C(C(=O)O)=C(CSc3nnnn3C)CO[C@@H]21 (some centres undefined),–,-17.8%,–
CC(=O)N(CC(O)CN(C(C)=O)c1c(I)c(C(=O)NCC(O)CO)c(I)c(C(=O)NCC(O)CO)c1I)c1c(I)c(C(=O)NCC(O)CO)c(I)c(C(=O)NCC(O)CO)c1I (centres undefined),–,3.88%,–

# Molecular target: Phospholipid hydroperoxide glutathione peroxidase GPX4 (Homo sapiens) (UniProt P36969)
# Experiment: Primary qHTS Assay for Inhibitors of Recombinant Selenoprotein Glutathione Peroxidase 4 (GPX4) (AID 1845192); also: nearly all actives have a fitted effect of over 65% in size; as to activity change, negative = inhibition: % is scaled to controls: 0 for no effect and ±100 for the full control effect
# Settings: recombinant GPX4, GR-coupled NADPH fluorescence, 15 min; series mostly up to 50 µM; activity change, negative = inhibition: at the top concentration; outcome: at the top concentration
# How it was run: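 NADPH consumption followed by fluorescence at 340/450 nm, t=0 and after 15 min at room temperature. Reaction started with cumene hydroperoxide (0.5 mM final) after 30 min compound–GPX4 preincubation; final 200 nM GPX4, 100 nM GR, 1 mM GSH, 0.5 mM NADPH.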
# Chain of Phospholipid hydroperoxide glutathione peroxidase GPX4 (Homo sapiens) (P36969 whole entry, looked up): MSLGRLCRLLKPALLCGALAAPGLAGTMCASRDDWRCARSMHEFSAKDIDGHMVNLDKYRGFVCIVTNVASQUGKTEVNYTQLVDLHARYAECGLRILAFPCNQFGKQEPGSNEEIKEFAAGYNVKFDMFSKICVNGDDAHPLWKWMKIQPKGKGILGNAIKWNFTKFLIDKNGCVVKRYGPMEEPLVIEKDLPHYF
Structure (SMILES),outcome,"activity change, negative = inhibition"
COC(=O)N/N=C/c1c[n+]([O-])c2ccccc2[n+]1[O-],inactive,–
CC[C@H](C)[C@H](N)C(=O)O,inactive,–
CCOC(=O)[C@H](CCc1ccccc1)N[C@@H](C)C(=O)N1Cc2cc(OC)c(OC)cc2C[C@H]1C(=O)O,inactive,–
CC(=O)OCC(=O)[C@@]1(O)CC[C@H]2[C@@H]3CCC4=CC(=O)C=C[C@]4(C)[C@@]3(F)[C@@H](O)C[C@@]21C,–,0.46%
CCOC(=O)OC(C)OC(=O)[C@@H]1N2C(=O)[C@@H](NC(=O)[C@H](N)c3ccccc3)[C@H]2SC1(C)C (some centres undefined),–,-16.5%
O=C(NCC(O)CO)c1c(I)c(C(=O)NCC(O)CO)c(I)c(N(CCO)C(=O)CO)c1I (centres undefined),–,-19.9%
CN1C(=O)CC(c2ccccc2)C1=O (centres undefined),–,1.29%
C/C=C1\[C@H]2C=C(C)C[C@]1(N)c1ccc(=O)[nH]c1C2,–,4.88%
CCN[C@H]1CN(CCCOC)S(=O)(=O)c2sc(S(N)(=O)=O)cc21,–,-8.4%
COc1ccccc1OCC(O)CO (centres undefined),–,-7.27%
C1CCN2C[C@@H]3C[C@@H](CN4CCCC[C@@H]34)[C@H]2C1,–,2.1%
Cc1ccsc1/C=C/C1=NCCCN1C,inactive,–
CC(C)(C)NCC(O)COc1cccc2c1CCC(=O)N2 (centres undefined),–,-6.07%
Cc1ccc(C(C)C)c(O)c1,–,0.0025%
CC(C)NC[C@@H](O)COc1ccc(CC(N)=O)cc1,–,-1.51%
CC1(C)S[C@@H]2[C@H](NC(=O)C(C(=O)O)c3ccccc3)C(=O)N2[C@H]1C(=O)O (some centres undefined),inactive,–

Structure (SMILES),outcome,"activity change, negative = inhibition"
NC(=O)NC1NC(=O)NC1=O (centres undefined),–,-6.46%
CCCNC(C)C(=O)Nc1c(C)csc1C(=O)OC (centres undefined),inactive,–
NS(=O)(=O)c1cc(C2(O)NC(=O)c3ccccc32)ccc1Cl (centres undefined),–,-1.31%
CN[C@@H]1[C@@H](O)[C@@H](O[C@@H]2[C@H](O)[C@H](O[C@H]3OC(CN)=CC[C@H]3N)[C@@H](N)C[C@H]2N)OCC1(C)O (some centres undefined),inactive,–
CN[C@@H]1[C@H](O)[C@H](NC)[C@H]2O[C@@]3(O)C(=O)C[C@@H](C)O[C@H]3O[C@@H]2[C@H]1O,inactive,–
C[n+]1ccccc1/C=N/O,inactive,–
COCC(=O)Nc1c(I)c(C(=O)NCC(O)CO)c(I)c(C(=O)N(C)CC(O)CO)c1I (centres undefined),–,0.694%
Cn1cc(C(=O)[C@@H]2CCc3nc[nH]c3C2)c2ccccc21,inactive,–
C[N+]1(C)CCCC(OC(=O)C(O)(c2ccccc2)c2ccccc2)C1 (centres undefined),inactive,–
CC1(C)S[C@@H]2[C@H](N=CN3CCCCCC3)C(=O)N2[C@H]1C(=O)O,–,-8.94%
C=CCOc1ccccc1OCC(O)CNC(C)C (centres undefined),–,-17.9%
C[C@@H](c1ncncc1F)C(O)(Cn1cncn1)c1ccc(F)cc1F (some centres undefined),inactive,–
CC1(C)[C@@H](OC(=O)CCC(=O)O)CC[C@]2(C)[C@H]3C(=O)C=C4[C@@H]5C[C@@](C)(C(=O)O)CC[C@]5(C)CC[C@@]4(C)[C@]3(C)CC[C@@H]12,inactive,–
CCOc1ccccc1O[C@H](c1ccccc1)[C@H]1CNCCO1,inactive,–
CO[C@@]1(NC(=O)C(C(=O)O)c2ccc(O)cc2)C(=O)N2C(C(=O)O)=C(CSc3nnnn3C)CO[C@@H]21 (some centres undefined),–,3.72%
CC(=O)N(CC(O)CN(C(C)=O)c1c(I)c(C(=O)NCC(O)CO)c(I)c(C(=O)NCC(O)CO)c1I)c1c(I)c(C(=O)NCC(O)CO)c(I)c(C(=O)NCC(O)CO)c1I (centres undefined),inactive,–
